# High-throughput results from PubChem BioAssay.
# Only some compounds are listed: those with a hit (about 9.2% of all), similar ones and a draw of the others.
# NPC1 prom act – activators of NPC1 promoter | Huh7 NPC1 promoter luciferase reporter, 24 h | 2.4% of 320,000 active | AID 485313 | Potency, µM (top dose mostly 9.22 µM), for the others: at the top dose activation, actives largely listed as activators; also: % of control where 0% means no effect; nearly all actives have a fitted effect of over 60% in size
#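 Luminescence read-out of NPC1 promoter-driven luciferase in stably transfected Huh7 cells; compounds delivered in DMSO and left 24 h at 37C, 5% CO2, qHTS titration format.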
# ELG1 repair inh – ELG1-dependent DNA repair inhibition | HEK293T ELG1-luciferase reporter, luminescence, 16 h; DNA damage induced by 5-fluorouridine | Potency, µM (series often up to 46.1 µM), for inactives: at the top dose activity change, negative = inhibition, usual class: inhibitors | 2.3% of 330,000 active | AID 504467; also: % is scaled to controls: 0 for no effect and ±100 for the full control effect; nearly all actives have a fitted effect of over 55% in size
#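 Quantitative HTS, concentration-response format. 2,000 cells/well co-treated with 5-fluorouridine and compound, 16 hr in 5% CO2 at 37 °C; ONE-Glo luminescence read after 30 min.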
# ELG1 genotox – induces genotoxicity in HEK293T cells with luciferase-tagged ELG1; AID 504466; Potency, µM (titrated, usually from 46 µM), without a hit: at the top dose activity change, positive = activation, hits mostly activators; 1.3% of 330,000 active; HEK293T ELG1-luciferase reporter, luminescence, 16 h; also: % of control where 0% means no effect; nearly all actives have a fitted effect of over 60% in size
#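 Genotoxicity was scored as increased ELG1-luciferase reporter signal, measured by ONE-Glo luminescence (30 min, room temperature). Compound or vehicle exposure of the HEK293T reporter cells lasted 16 hr at 37°C.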
# Rab9 promoter act – Rab9 promoter activation. Huh7 Rab9 promoter-luciferase reporter, luminescence, 24 h. Potency, µM (highest dose often 9.22 µM), for the others: at the top dose activation, negative = inhibition, most hits filed as activators. 2.8% of 320,000 active. AID 485297; also: % of control where 0% means no effect; nearly all actives have a fitted effect of over 60% in size
#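 Steps: seed 1500 Huh7 Rab9-luc cells per well, rest 2 h at 37 °C; add compound in DMSO; incubate 24 h; add luciferase reagent, 10 min ambient; read luminescence.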
# FLuc modulator – inhibits or activates purified firefly luciferase, miR-21 counter-screen; AID 588342; Potency, µM (highest dose often 57.5 µM), for the others: top-dose activity change, negative = inhibition, hits mostly inhibitors; purified FLuc, Km substrates, luminescence inhibition; 6.9% of 360,000 active;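 also: plate controls were vehicle for no effect and reference inhibitor for full effect; nearly all actives have a fitted effect of over 55% in size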
#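 Purified P. pyralis luciferase (10nM final) with 10uM D-luciferin and 10uM ATP (Km levels) in 50mM Tris acetate pH 7.5, 10mM Mg acetate, 0.01% Tween-20, 0.05% BSA; qHTS 6-point titration, ~60 µM downward; luminescence read.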
# SMN2 splice up – increases expression of the SMN2 splice variant; HEK293 SMN2-luciferase splicing reporter, luminescence, 30-36 h; Potency, µM (doses to about 46.1 µM), inactives show at the highest dose activity change, positive = activation, actives largely listed as activators; 2.8% of 210,000 active; AID 1458; also: % of control where 0% means no effect; nearly all actives have a fitted effect of over 55% in size
#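 HEK293 cells carry an SMN2 minigene-luciferase reporter in which exon 7 inclusion puts luciferase in frame. Cells were seeded at 2000 cells/well, attached for 10-12 hours, then exposed to compounds for 30-36 hours at 37C before ONE-Glo luminescence.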
# ELG1 FLuc counter – luciferase inhibition in cell-free luciferin readout for ELG1 hits; Potency, µM (top dose mostly 46.1 µM), inactives show at the top dose activity change, negative = inhibition, usual class: inhibitors; shares compounds with ELG1 repair inh; 3% of 350 active; AID 624247; cell-free firefly luciferase luminescence counter-screen, ViewLux; also: % is scaled to controls: 0 for no effect and ±100 for the full control effect
# ELG1-Luc inh – human ELG1 repair inhibition, luciferase-tagged ELG1 confirmation; shares compounds with ELG1 repair inh; HEK293T ELG1-luciferase levels, luminescence; cells co-treated with 5-fluorouridine; Potency, µM (top dose mostly 46.1 µM), for the others: top-dose activity change, negative = inhibition, hits mostly inhibitors; 68% of 670 active; also: % is scaled to controls: 0 for no effect and ±100 for the full control effect; nearly all actives have a fitted effect of over 55% in size
# Target sequence (Q96QE3 whole entry, looked up): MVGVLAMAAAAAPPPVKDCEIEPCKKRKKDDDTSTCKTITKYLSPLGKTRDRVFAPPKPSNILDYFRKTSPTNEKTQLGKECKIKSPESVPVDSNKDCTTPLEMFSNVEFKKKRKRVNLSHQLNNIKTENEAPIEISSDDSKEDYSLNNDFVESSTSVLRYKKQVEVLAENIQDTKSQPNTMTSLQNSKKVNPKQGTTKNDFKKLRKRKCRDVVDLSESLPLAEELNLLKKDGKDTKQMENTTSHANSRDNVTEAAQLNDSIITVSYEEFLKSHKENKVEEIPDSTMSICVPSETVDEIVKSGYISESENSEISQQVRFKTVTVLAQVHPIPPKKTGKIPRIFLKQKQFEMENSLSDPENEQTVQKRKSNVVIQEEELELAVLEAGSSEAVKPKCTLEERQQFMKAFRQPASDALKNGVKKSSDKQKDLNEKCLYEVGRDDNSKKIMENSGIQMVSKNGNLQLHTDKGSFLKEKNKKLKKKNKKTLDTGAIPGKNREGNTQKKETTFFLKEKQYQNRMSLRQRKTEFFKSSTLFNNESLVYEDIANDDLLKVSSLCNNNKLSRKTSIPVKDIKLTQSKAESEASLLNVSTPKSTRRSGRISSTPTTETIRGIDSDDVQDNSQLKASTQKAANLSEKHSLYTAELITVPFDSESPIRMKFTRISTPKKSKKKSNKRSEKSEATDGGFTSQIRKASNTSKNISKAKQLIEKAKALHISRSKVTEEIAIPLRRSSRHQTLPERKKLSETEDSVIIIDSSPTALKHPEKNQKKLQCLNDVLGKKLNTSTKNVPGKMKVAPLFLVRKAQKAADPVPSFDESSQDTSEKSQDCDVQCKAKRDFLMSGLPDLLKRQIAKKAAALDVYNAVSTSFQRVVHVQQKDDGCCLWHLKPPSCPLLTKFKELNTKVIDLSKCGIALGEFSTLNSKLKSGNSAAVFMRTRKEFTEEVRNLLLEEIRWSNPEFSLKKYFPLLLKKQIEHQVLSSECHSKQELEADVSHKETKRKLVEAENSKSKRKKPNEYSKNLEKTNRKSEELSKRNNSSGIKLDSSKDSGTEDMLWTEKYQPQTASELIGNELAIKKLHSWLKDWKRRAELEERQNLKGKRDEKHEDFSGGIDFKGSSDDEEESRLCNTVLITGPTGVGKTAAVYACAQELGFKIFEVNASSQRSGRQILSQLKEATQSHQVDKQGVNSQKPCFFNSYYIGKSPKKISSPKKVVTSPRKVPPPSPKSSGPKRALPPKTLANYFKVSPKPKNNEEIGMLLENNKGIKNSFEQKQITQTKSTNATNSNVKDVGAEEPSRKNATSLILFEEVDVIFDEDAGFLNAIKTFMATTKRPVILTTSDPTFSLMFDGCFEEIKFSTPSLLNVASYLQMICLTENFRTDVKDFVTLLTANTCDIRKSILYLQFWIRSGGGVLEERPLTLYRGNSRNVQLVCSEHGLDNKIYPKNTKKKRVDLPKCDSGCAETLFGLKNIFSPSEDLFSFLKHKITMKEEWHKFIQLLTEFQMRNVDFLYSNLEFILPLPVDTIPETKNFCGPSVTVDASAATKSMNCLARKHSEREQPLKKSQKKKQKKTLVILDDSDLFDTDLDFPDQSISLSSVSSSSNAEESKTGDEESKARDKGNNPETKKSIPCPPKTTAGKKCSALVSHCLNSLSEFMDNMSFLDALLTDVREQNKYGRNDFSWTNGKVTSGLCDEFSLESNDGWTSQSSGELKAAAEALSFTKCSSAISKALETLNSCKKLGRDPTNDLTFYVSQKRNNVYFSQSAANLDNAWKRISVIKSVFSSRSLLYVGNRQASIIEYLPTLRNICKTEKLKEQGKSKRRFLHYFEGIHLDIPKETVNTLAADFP
# ELG1 MMS Luc – MMS-stimulated human ELG1 repair inhibition, confirmed | shares compounds with ELG1 repair inh | HEK293T luciferase-tagged ELG1 level, MMS stimulated | Potency, µM (doses to about 46.1 µM), for the others: top-dose activity change, negative = inhibition, usual class: inhibitors | 53% of 670 active | AID 624249; also: % is scaled to controls: 0 for no effect and ±100 for the full control effect; nearly all actives have a fitted effect of over 60% in size
# ELG1 5-FU – confirmation of ELG1 repair inhibitors: viability with 5FU | AID 624250 | shares compounds with ELG1 repair inh | cell viability with 5-FU, ELG1-dependent repair | 670 tested, under 10 active | Potency, µM (titrated, usually from 46.1 µM), for inactives: top-dose activity change, negative = viability loss, actives largely listed as cytotoxic;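 also: ELG1-luc HEK293T cells cotreated with 5-fluorouridine at 10 µM final; viability measured 16 h after compound addition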
# ELG1 MMS cell – confirmation of ELG1 repair inhibitors: viability with MMS. shares compounds with ELG1 repair inh. Cell viability with MMS, ELG1-dependent DNA repair. Potency, µM (highest dose often 46.1 µM), for the others: at the highest dose activity change, negative = viability loss, most hits filed as cytotoxic. 33% of 670 active;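 also: ELG1-luc HEK293T cells co-treated with 10 µM MMS; viability read 16 h after compound addition; % is scaled to controls: 0 for no effect and ±100 for the full control effect; nearly all actives have a fitted effect of over 60% in size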
# ELG1 unstim viab – unstimulated viability counter-screen for ELG1 repair hits; AID 624252; Potency, µM (series often up to 45.9 µM), without a hit: top-dose activity change, negative = loss of viability, usual class: cytotoxic; cell viability counter-screen, unstimulated, luminescence; shares compounds with ELG1 repair inh; 8% of 900 active;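 also: compound exposure lasted 16 hours before reading; % is scaled to controls: 0 for no effect and ±100 for the full control effect; nearly all actives have a fitted effect of over 55% in size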
# FLuc enzyme – counter-screen for ELG1 repair inhibitors: firefly luciferase inhibition; 10% of 350 active; Potency, µM (doses to about 57.5 µM), for inactives: at the top dose activity, negative = inhibition, usual class: inhibitors; AID 624253; purified firefly luciferase, luminescence counter-screen; shares compounds with ELG1 repair inh; also: % is scaled to controls: 0 for no effect and ±100 for the full control effect
# Starred values were filed as active, the others as inactive; ? = inconclusive; . = no result given; [ ] = dose if it differs, or a comment. Calls follow the shape of the dose curve; as a rule, active = well fitted curve in the direction sought with a large enough effect; inconclusive = small, poorly fitted or top-dose-only effect, or another doubt; inactive = no such curve, though single readings can be large; an effect the other way counts as inactive or inconclusive. Potency is read from the fitted curve at half-maximal effect.
SMILES,NPC1 prom act,ELG1 repair inh,ELG1 genotox,Rab9 promoter act,FLuc modulator,SMN2 splice up,ELG1 unstim viab,others
Cc1cc(OCC(=O)Nc2ccccc2C(N)=O)c2c(C)cc(=O)oc2c1,-7%,3.7µM*,0%,-9%,-1%,.,2%,ELG1-Luc inh=13µM*;ELG1 MMS Luc=-14%;ELG1 5-FU=?;ELG1 MMS cell=?
Cn1cnc(S(=O)(=O)N2CCC(C(=O)Nc3ccc(Cl)c(C(F)(F)F)c3)CC2)c1,.,.,.,.,6%,.,.,
COc1ccccc1/C=C(\NC(=O)c1ccc(OC)c(OC)c1)C(=O)Nc1cccc([N+](=O)[O-])c1,0%,?,2%,1%,-1%,-7%[1.84 µM],.,
COc1ccc(NC(=O)/C(C#N)=C/c2cc(C)n(-c3ccc(N4CCOCC4)c([N+](=O)[O-])c3)c2C)cc1,-18%,2.9µM*,-8%,-25%,1%,-66%,?,ELG1-Luc inh=4.4µM*;ELG1 MMS Luc=4µM*;ELG1 5-FU=-1%;ELG1 MMS cell=?
Cc1cc(F)ccc1S(=O)(=O)Nc1ccc2oc3c(c2c1)CC(C)CC3 (stereo not given),.,.,.,.,-12%,-58%,.,
CN(C)c1cc[n+](CC(=O)Nc2ccccc2C(F)(F)F)cc1,-1%,?,-2%,-2%,-2%,.,.,
COc1cc(/C=N/Nc2ccc(F)cc2F)cc(OC)c1OC,0%,-27%,14%,2%,?,.,.,
CC1(C)Cc2c(C#N)c(SCc3ccccc3)nc(N3CCOCC3)c2CO1,-1%,2.3µM*,-9%,-8%,5%,-20%,-9%,ELG1-Luc inh=2.2µM*;ELG1 MMS Luc=-9%;ELG1 5-FU=?;ELG1 MMS cell=11%
COc1ccc(NC(=O)CNC(=O)c2nn(-c3ccc(OC)c(Cl)c3)c(=O)c3ccccc23)c(OC)c1,0%,5.8µM*,-8%,10%,2%,.,?,ELG1 FLuc counter=-3%;ELG1-Luc inh=3.5µM*;ELG1 MMS Luc=-2%;ELG1 5-FU=10%;ELG1 MMS cell=-1%;FLuc enzyme=-13%
COc1ccc(NC(=O)c2ccc([N+](=O)[O-])o2)cc1,23%,?,?,25%,?,.,.,
COC(=O)C1CC(O)CN1C(=O)Nc1ccccc1 (stereo not given),0%,-7%,-3%,3%,2%,15%,.,
CCN(C(=O)CSc1nnnn1-c1ccc(Cl)cc1)C1CCS(=O)(=O)C1 (stereo not given),.,0%,0%,.,.,.,.,
COc1ccc2cc3c(N)nn(C(=O)c4ccc(Cl)c([N+](=O)[O-])c4)c3nc2c1,20%,1.6µM*,-14%,0%,1%,-6%,7%,ELG1-Luc inh=3.5µM*;ELG1 MMS Luc=7.9µM*;ELG1 5-FU=5%;ELG1 MMS cell=7%
CCOC(=O)C1(S(=O)(=O)c2ccc(Cl)cc2)CCN(Cc2ccc(C)cc2)CC1,1%,-17%,-8%,-1%,3%,-28%,.,
CCCCCn1c2c(c(=N)c3ccccc31)CCC2,-35%,5.2µM*,-18%,-40%,-2%,.,?,ELG1 FLuc counter=?;ELG1-Luc inh=2µM*;ELG1 MMS Luc=2.2µM*;ELG1 5-FU=-16%;ELG1 MMS cell=2.8µM*;FLuc enzyme=3%
O=C1NC(Cc2ccccc2)C(=O)N1Cc1cc([N+](=O)[O-])cc2c1OCOC2 (stereo not given),-1%,-6%,-5%,2%,0%,1%,.,
O=C1/C(=C\c2ccc(Br)o2)SC(=Nc2ccccc2)N1c1ccccc1,1%,?,-1%,0%,3%,-24%,.,
COc1cc2c(cc1OC)C1C(=O)c3c(O)cc4c(c3OC1CO2)C=CC(C)(C)O4 (stereo not given),.,.,.,.,.,-81%,?,ELG1 FLuc counter=-4%;ELG1-Luc inh=?;ELG1 MMS Luc=0.4µM*;ELG1 5-FU=-8%;ELG1 MMS cell=0.4µM*;FLuc enzyme=-3%
Cc1ccc(NC(=O)c2ccc(OC(=O)c3ccco3)cc2)cc1,2µM*,?,8.2µM*,2.8µM*,-11%,13µM*,-1%,ELG1 FLuc counter=76%;FLuc enzyme=-11%
CCCc1nnc(SCC(=O)Nc2cccc(Cl)c2Cl)o1,2%,18%,2%,-2%,2%,.,.,
CCOc1ccccc1N1CCN(c2nc3ccccc3nc2C(C#N)C(=O)OC(C)C)CC1 (stereo not given),-5%,-1%,6%,1%,0%,-5%,.,
CCOc1ccc(C(=O)Nc2cc3c(cc2N2CCCC2)n(CC)c(=O)n3CC)cc1OCC,-4%,?,-4%,-5%,4%,.,?,ELG1 FLuc counter=2%;ELG1-Luc inh=16µM*;ELG1 MMS Luc=?;ELG1 5-FU=12%;ELG1 MMS cell=?;FLuc enzyme=-8%
Cc1ccc(NC(=O)CNc2ccccc2CN(C)C2CCCCC2)cc1,-3%,4%,-8%,-1%,-2%,2%,.,
CC(C)CNc1nnnc2c1sc1nc(N3CCOCC3)c3c(c12)CC(C)(C)SC3,-10%,4.1µM*,-3%,-7%,1%,-17%,-2%,ELG1 FLuc counter=1%;ELG1-Luc inh=4.5µM*;ELG1 MMS Luc=1%;ELG1 5-FU=?;ELG1 MMS cell=9%;FLuc enzyme=4%
C[C@@H](c1ccccc1)N1C[C@H]2CCCN2c2cc(Br)ccc2S1(=O)=O,.,?,-6%,.,.,.,.,
Cc1cc(Cl)ccc1NC(=O)Cn1nc(C)c2c(C)n(-c3ccccc3)nc2c1=O,.,.,.,.,3%,.,.,
CCc1nnc(NC(=O)CSCc2cc(=O)c3ccc(C)cc3[nH]2)s1,.,.,.,.,-8%,.,.,
CCc1ccc(C2c3[nH]c4ccccc4c3CCN2C(=O)c2cc(C)nn2C)cc1 (stereo not given),-2%,?,-5%,0%,-1%,.,?,ELG1-Luc inh=11µM*;ELG1 MMS Luc=20µM*;ELG1 5-FU=?;ELG1 MMS cell=?
COC(=O)CSc1nnc(CCc2ccccc2)n1C,0%,5%,-2%,-1%,-4%,.,.,
CN(C)c1ccc(/C=C2\C=Cc3ccccc32)c(F)c1,.,.,.,.,.,.,-4%,
